# Results: article PMC4336329 (PLoS ONE, 2015)
# Screen size: about 310,000 compounds; about 2,200 (0.71%) showed an effect of 50% or more. The effect is printed as a negative number. The list comes from a sample in which strong results are over-represented; it also holds similar structures and randomly drawn compounds.
# Target: human ether-à-go-go-related gene (hERG) potassium channel (human, UniProt Q12809)
# Assay: primary screen, population patch clamp on CHO cells stably expressing hERG; higher = less effect of the substance
# Method: Briefly, Chinese hamster ovary (CHO) cells stably expressing the hERG channel were dislodged from tissue culture flasks and dispensed into PPC plates. […] During the recording, background leak currents were estimated by a 100 ms step to -80 mV from an initial holding potential of -70 mV and subtracted from the subsequent current measurement. The campaign was conducted in two phases using slight differences in recording protocol. In the first phase, the initial voltage pulse used a 100 ms step to -30 mV from a holding potential of -70 mV, a 2 s conditioning step to +25 mV, and a 2 s test step to -30 mV. During the second phase of the screen, the potential during the conditioning step was raised to +45 mV. In both phases of the campaign, a secondary voltage pulse was applied using the same parameters as the second phase initial pulse. The initial and secondary pulses were applied in the absence of compound, and upon application of 1 μM and 10 μM test concentrations. Small molecule effects on hERG current density were quantified by […].
# Sequence of human ether-à-go-go-related gene (hERG) potassium channel (Q12809 whole entry, looked up): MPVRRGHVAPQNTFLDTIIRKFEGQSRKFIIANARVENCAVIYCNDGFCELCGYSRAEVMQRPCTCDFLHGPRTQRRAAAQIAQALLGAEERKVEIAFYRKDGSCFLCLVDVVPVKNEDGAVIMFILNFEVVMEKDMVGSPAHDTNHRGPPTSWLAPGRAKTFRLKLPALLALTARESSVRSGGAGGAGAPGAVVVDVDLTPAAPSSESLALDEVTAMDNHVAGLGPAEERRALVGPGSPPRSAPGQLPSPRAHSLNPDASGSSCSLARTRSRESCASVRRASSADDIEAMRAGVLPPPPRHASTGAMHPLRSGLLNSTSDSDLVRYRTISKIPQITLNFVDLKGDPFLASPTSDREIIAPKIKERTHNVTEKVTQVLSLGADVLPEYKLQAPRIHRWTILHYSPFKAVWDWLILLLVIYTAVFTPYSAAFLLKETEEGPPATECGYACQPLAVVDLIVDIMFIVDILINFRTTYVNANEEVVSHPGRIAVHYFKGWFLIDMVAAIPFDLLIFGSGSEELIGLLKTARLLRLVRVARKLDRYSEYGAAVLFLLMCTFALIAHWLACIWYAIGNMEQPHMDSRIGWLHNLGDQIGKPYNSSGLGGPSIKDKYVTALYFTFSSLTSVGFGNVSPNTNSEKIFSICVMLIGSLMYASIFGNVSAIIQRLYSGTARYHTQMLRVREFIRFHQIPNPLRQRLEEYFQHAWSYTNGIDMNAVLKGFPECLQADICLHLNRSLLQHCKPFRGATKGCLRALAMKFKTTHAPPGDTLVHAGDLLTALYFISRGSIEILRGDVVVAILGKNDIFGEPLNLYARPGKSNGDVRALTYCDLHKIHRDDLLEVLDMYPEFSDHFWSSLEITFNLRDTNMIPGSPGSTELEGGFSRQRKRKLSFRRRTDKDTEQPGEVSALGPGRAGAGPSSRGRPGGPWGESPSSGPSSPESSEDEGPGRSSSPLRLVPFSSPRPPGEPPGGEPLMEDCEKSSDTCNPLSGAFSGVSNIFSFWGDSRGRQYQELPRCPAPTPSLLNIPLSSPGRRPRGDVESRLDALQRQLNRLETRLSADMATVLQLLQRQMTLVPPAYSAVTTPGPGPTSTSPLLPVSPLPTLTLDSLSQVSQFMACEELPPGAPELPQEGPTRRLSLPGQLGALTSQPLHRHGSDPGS
row,SMILES,"hERG current change (%, negative = inhibition) at 1uM [%]"
1,O=C(CN1CCN(S(=O)(=O)N2CCCCCC2)CC1)Nc1ccc(Br)cc1,-3.27
2,CNC(=S)NC1CC2CCCC(C1)N2Cc1ccc(C)cc1 (centres unmarked),-4.5
3,COc1ccc(C(=O)NC2CC2)cc1OC1CCN(Cc2cc(C)cc(C)c2)CC1,-57.7
4,NC(=O)c1ccc(-c2nnn(CC(=O)N(C3CCCCC3)C3CCS(=O)(=O)C3)n2)cc1 (centres unmarked),9.79
5,O=C(Nc1ccccc1N1CCN(C(=O)c2ccccc2)CC1)c1ccccc1Cl,-29.8
6,CCOc1ccc(OCC(=O)Nc2ccc(OC)cc2[N+](=O)[O-])cc1,8.89
7,Cc1ccc(NC(=O)CSc2sc3c(O)cc(=O)[nH]c3c2C#N)cc1C,0.874
8,C=CCn1c(SCC(=O)NNC(=O)Nc2ccc(C)cc2)nnc1-c1ccccc1,1.92
9,COc1ccccc1/C=c1\sc2nc(-c3ccco3)nn2c1=O,17.5
10,O=C(CCc1nc2cccnc2n1Cc1ccccc1)NCCc1ccc(Cl)cc1,-65.2
11,CCC(C)(C(=O)NC1CCCCC1)N(CC1CCCO1)C(=O)CNC(=O)c1ccccc1 (centres unmarked),9.5
12,CCOc1ccc(NC(=O)CN2CCN(CC(=O)Nc3ccc(F)cc3)CC2)cc1,-87.3
13,O=C(CN1CCN(Cc2ccc3c(c2)OCO3)CC1)NCC(F)(F)F,11.2
14,CN(C)CCCN(C(=O)c1ccc(Br)s1)c1nc2cc3c(cc2s1)OCO3.Cl,4.06
15,O=C(c1cccs1)N(CC1CCCO1)c1nc(-c2ccccc2)cs1 (centres unmarked),11.8
16,CCCN1CCN(S(=O)(=O)c2c(C)[nH]c(C)c2C(=O)N2CCCCC2)CC1,-0.989
17,Cc1cccc(N2CCN(CC(O)COCc3cccs3)CC2)c1C (centres unmarked),-63.9
18,Cc1cccc(Nc2cc(C)nc3ccccc23)c1.Cl,-33.5
19,O=C(N/N=C\c1cccnc1)c1cc(-c2ccc(Cl)s2)[nH]n1,8.22
20,O=C(NNc1ccc(-c2csnn2)cc1)c1ccccc1C(F)(F)F,9.16
21,O=C(Nc1cccc(F)c1)NC1CC2CCCC(C1)N2C1CC1 (centres unmarked),4.85
22,Cc1occc1C(=O)N/N=C/c1ccc(N(C)C)cc1,15.7
23,CN1CCC(=NNC(=O)CN(c2cccc(Br)c2)S(C)(=O)=O)CC1,1.22

row,SMILES,"hERG current change (%, negative = inhibition) at 1uM [%]"
1,CCCn1c2ccccc2c2cnn(CC(=O)N3CCOCC3)c(=O)c21,7.27
2,CCn1ncc(CN2CCC(Oc3cc(C(=O)NC4CC4)ccc3OC)CC2)c1C,1.05
3,Brc1ccc(-c2cn3c(n2)CCc2ccc4cccnc4c2-3)cc1,10.5
4,C=CCOc1ccccc1CN1CCC(Oc2ccc(C(=O)N3CCCCC3)cc2)CC1,-3.91
5,COc1ccc(/C=C(\NC(=O)c2ccc(C)cc2)C(=O)NCCCN2CCOCC2)cc1OC,14.1
6,NNC(=O)C1CC(O)CN1S(=O)(=O)c1ccc(Cl)cc1 (centres unmarked),6.56
7,Cc1ccc(-n2ncc3c2CCCC3NC(=O)c2cnccn2)cc1C (centres unmarked),10.3
8,O=C1CCC(/C=C/c2ccccc2)=NN1Cc1ccc(Cl)c(Cl)c1,2.78
9,CCC(=O)c1ccc(N2CCN(C(=O)COc3ccccc3F)CC2)c(F)c1,-19.1
10,CCOC(=O)c1sc2nc(C)nc(NCc3ccc(F)cc3)c2c1C,17.8
11,CCCNc1c(NS(=O)(=O)c2ccc(C(C)(C)C)cc2)c(=O)oc2ccccc12,9.75
12,CCC(c1nnnn1C1CCCCC1)N1CCN(C2CCCC2)CC1.Cl (centres unmarked),11.6
13,CCn1c(SCC(=O)N/N=C/c2c[nH]c3ccccc23)nnc1-c1ccc(C)cc1,9.39
14,Cc1cc(C)cc(OCC(=O)Nc2ccc3c(c2)OCCO3)c1,15.5
15,N#Cc1ccccc1NC(=O)C1SC(=Nc2ccccc2)C(C(=O)Nc2ccc(Cl)cc2)=C1N (centres unmarked),6.56
16,N#Cc1ccccc1OCc1cccc(S(=O)(=O)N2CCOCC2)c1,11.3
17,CCOc1ccccc1CN1CCN(Cc2nc3ccccc3s2)CC1CCO (centres unmarked),-67.7
18,O=C(c1cc2ccccc2oc1=O)N(Cc1cccs1)Cc1ccccc1Cl,2.42
19,Cc1ccc([N+](=O)[O-])c(OCCN2CCC(Cc3ccccc3)CC2)c1.O=C(O)C(=O)O,-25.9
20,COc1cc(NS(C)(=O)=O)ccc1Nc1c2ccccc2nc2ccccc12.Cl,-59.7
21,O=C1OC(NC(=O)c2ccccc2)C(n2cc(CO)nn2)=C1Cl (centres unmarked),-3.22
22,O=C(CN1CCN(Cc2ccc3c(c2)OCO3)CC1)Nc1ccc2c(c1)OCO2,-64.3
23,COc1ccccc1C1c2ccc3ccccc3c2Oc2ncn(CCN(C)C)c(=N)c21 (centres unmarked),-7

row,SMILES,"hERG current change (%, negative = inhibition) at 1uM [%]"
1,Cc1cc(Cl)ccc1OCC(O)CNCCc1ccc(S(N)(=O)=O)cc1 (centres unmarked),-58.2
2,CC(C)OCC(O)CN1CCC(Cc2ccccc2)CC1.Cl (centres unmarked),-2.15
3,COc1ccc(CCNC(=O)c2cc([N+](=O)[O-])ccc2N2CCOCC2)cc1,1.7
4,CN(C)CCn1cnc2c(c1=N)C(c1ccccc1)c1ccc3ccccc3c1O2 (centres unmarked),-78.1
5,COc1ccc(/C=C/CN2CCC(Oc3ccc(C(=O)N4CCCCC4)cc3)CC2)cc1,-15.6
6,Cc1cc(C(=O)OCC(=O)N2C(C)CCCC2C)c(C)o1 (centres unmarked),9.75
7,CC1(C)CN(c2ccc(C(=O)c3ccccc3)cc2)C1=O,6.95
8,COc1ccc(C(=O)N2CCN(c3ccc([N+](=O)[O-])c(-n4nc(C)cc4C)c3)CC2)cc1,-80.6
9,CCCn1cc(CN2CCC(Cc3ccccc3)(C(=O)OCC)CC2)c(C)n1,-14
10,CCCCNc1nc2ccccc2n1CC(=O)N1CCc2ccccc2C1,-6.59
11,O=C(CSc1nc(=O)n2ccccc2n1)N1CCC(Cc2ccccc2)CC1,-27.4
12,CCOC(=O)c1ccc2c(c1)n(CC)c(/C=C/Nc1ccccc1)[n+]2CC.[I-],-86.7
13,Cc1cc2c(NC3CCCCC3)ncnc2s1.Cl,12
14,CC1(C)Cc2c(cnn2-c2cccc(F)c2)C(NC(=O)c2ccc(=O)[nH]n2)C1 (centres unmarked),-61.7
15,CCOc1ccc2[nH]c3nc(SCC(=O)OC(C)C)nnc3c2c1,14.6
16,CCCCCCCCCCOC(=O)Cn1c(COc2ccccc2)[n+](C)c2ccccc21.[Cl-],-46.5
17,CC1(C)CC(=O)C(C(c2cccnc2)C2C(=O)CC(C)(C)CC2=O)C(=O)C1,2.02
18,Cc1cc(N2CCN(c3ccccc3Cl)CC2)n2cc(-c3ccccc3)nc2n1,-2.03
19,COc1ccc(OCC(=O)Nc2c3c(nn2-c2ccccc2)CS(=O)(=O)C3)cc1,7.69
20,Cn1c(-c2ccc(F)cc2)cnc1NCc1ccc(C#N)cc1,-22.9
21,COc1ccc(C(=O)N2CCN(Cc3ccccn3)CC2)cc1.O=C(O)C(=O)O,3.65
22,Cc1ccc(C)c(OCC(O)CN2CCc3ccccc3C2)c1C.Cl (centres unmarked),-56.1
23,CCCOc1ccc(C2=CSC3=NCCN23)cc1.Cl,-0.939

row,SMILES,"hERG current change (%, negative = inhibition) at 1uM [%]"
1,CSc1ccc(CN2CCN(C(=O)COc3ccc(C)cc3)CC2)cc1.O=C(O)C(=O)O,-19.3
2,O=C(c1cc2ccccc2[nH]1)N(Cc1cccnc1)CC1CCCN(C2CCCCC2)C1 (centres unmarked),-49.6
3,COC(=O)c1ccc(CN2CCCC(C(=O)c3ccccc3OC)C2)cc1 (centres unmarked),-6.6
4,COc1cccc(CN2CC(C(=O)N3CCN(c4ccc(Cl)cc4)CC3)CCC2=O)c1 (centres unmarked),-53.3
5,CS(=O)(=O)N(CC(=O)N1CCN(Cc2ccccc2)CC1)c1cccc(Cl)c1,-23
6,Cc1coc2cc3oc(=O)c(CC(=O)N4C[C@H]5C[C@@H](C4)c4cccc(=O)n4C5)c(C)c3cc12,4
7,O=C(Nc1ccc(Cl)cc1)c1cc(S(=O)(=O)N2CCOCC2)cs1,-7.43
8,Brc1ccc(C=Nc2ccc(Nc3ccccc3)cc2)s1,14.7
9,COc1ccccc1C1CCN(Cc2ccccc2)CC1,8.45
10,COc1ccccc1N1CCN(C(=O)C(OC(C)=O)c2ccccc2)CC1 (centres unmarked),11.8
11,Cc1cccc(C(=O)NCC(=O)NC2CCC(C)CC2)c1 (centres unmarked),1.64
12,CCN(C(=O)COC(=O)CNC(=O)c1ccc(F)cc1)C1CCS(=O)(=O)C1 (centres unmarked),9.62
13,CC(=O)NC(C(=O)N1CCC(c2nc3ccccc3s2)CC1)C(C)C (centres unmarked),8.96
14,CCc1nc2c(nnn2Cc2ccc(F)cc2)c(=O)[nH]1,1.79
15,O=C(c1ccc2nc3ccccc3c(=O)n2c1)N1CCN(Cc2ccc3c(c2)OCO3)CC1,-12.2
16,CN(c1cccc(NC(=O)CN(c2cccc(F)c2)S(C)(=O)=O)c1)S(C)(=O)=O,11.3
17,CC(C)c1cc(NCCCN2CCOCC2)n2c(nc3ccccc32)c1C#N,-55.7
18,O=C(CN1CCOCC1)NCC(=O)Nc1ccc(Br)cc1C(=O)c1ccccc1,-20
19,CCOC(=O)Cc1csc(NC(=O)c2ccc(OC)c(OC)c2)n1.Cl,-6.29
20,CCCCCCCC[n+]1cccc2c3ccccc3ccc21.[I-],-92
21,CCOc1ccc(S(=O)(=O)Nc2cccc(OC)c2)cc1,-5.91
22,CCCOc1ccc(N2C(=O)CC(NCCNc3ccc([N+](=O)[O-])cn3)C2=O)cc1 (centres unmarked),-57.8
23,C/C(=N/NC(=O)c1ccc2c(c1)OCO2)c1cccc(NC(=O)C(C)(C)C)c1,9.89
